Measured values from PubChem BioAssay (NCI).
Compounds without any hit were thinned out: in the full panel of roughly 83,000, 20% have a hit.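 Percent growth is the endpoint: 0 to 100 indicates growth inhibition (40 means 60% inhibition), 0 means no net growth, and negative values indicate cell death.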 A number with no mark means an inactive call. Active and inactive are the calls of the source. Rule for the calls: active = growth percent below 10; inactive = the rest.

Legend:
Assay in all cases: NCI-60 one-dose screen, 48 h (100 = growth as untreated, 0 = no growth, -100 = all killed)
Settings in all cases: 10 µM unless noted
[1] = test system: SK-MEL-2 melanoma
[2] = test system: EKVX NSCLC
[3] = test system: SN12C renal
[4] = test system: TK-10 renal
[5] = test system: ACHN renal
[6] = test system: CAKI-1 renal
[7] = test system: A498 renal
[8] = test system: CCRF-CEM leukemia
[9] = test system: MOLT-4 leukemia
[10] = test system: UO-31 renal

Row | Structure (SMILES) | growth [1] | growth [2] [%] | growth [3] | growth [4] | growth [5] | growth [6] | growth [7] | growth [8] | growth [9] | growth [10] [%]
1 | C[C@]12CCc3c(ccc4cc(O)ccc34)[C@@H]1CC[C@H]2O | 101% | 56.9 | 87.6% | 102% | 103% | 87.8% | 85% | 90.4% | 95.1% | –
2 | O=C(Nc1cccnc1)c1ccc2ccc3ccc(C(=O)Nc4cccnc4)nc3c2n1 | 25.8% | 54.4 | 32.4% | 37.1% | 23.3% | 10.7% | -39.1% (active) | 28.5% | 32.1% | –
3 | O=C1COCCN1c1ccc(NCc2cn(Cc3cccc4ccccc34)c3ccccc23)cc1 | 93.4% | 96.6 | 92.6% | 44.4% | 91.4% | 7.53% (active) | -39.1% (active) | 96.9% | 92% | –
4 | CCOC(=O)c1c[nH]n2c(=S)ncnc12 | 94.8% | 108 | 99.4% | 99.6% | 99.7% | 102% | 98.5% | 101% | 90.7% | –
5 | Nc1cc(Cl)cc2cccnc12 | 119% | 102 | 91.1% | 109% | 102% | 101% | 116% | 55.7% | 77.8% | –
6 | c1ccc(-c2nnc(-c3c[nH]c4ncccc34)s2)cc1 | 103% | 37.2 | 86.6% | 124% | 69.4% | 53.3% | 67.3% | 101% | 83.4% | –
7 | O=C1NC(=O)c2cc([N+](=O)[O-])cc3cccc1c23 | 107% | 94.2 | 98.1% | 107% | 103% | 84.8% | 87.1% | 89.8% | 115% | –
8 | O=C(NCc1ccccc1)C(Cl)Cl | 96.2% | 95.4 | 104% | 90.2% | 104% | 96.5% | 94.4% | 103% | 101% | –
9 | c1ccc(-c2nc(N3CCCNCC3)c3nc(-c4ccccc4)oc3n2)cc1 | 102% | 62.8 | -22.5% (active) | -47.3% (active) | -53.5% (active) | 40.1% | 69.9% | 12.7% | 0.525% (active) | –
10 | CCN(CCNc1ccc(C)c2sc3cc(Cl)ccc3c(=O)c12)CC(C)O (stereo not given) | 40.7% | 88.9 | 48.7% | 76.7% | 44.7% | 43.7% | 51.4% | 36.8% | 34.5% | –
11 | c1coc2occoc=2o1 | 105% | 106 | 89.2% | 103% | 102% | 101% | 107% | 98.9% | 114% | –
12 | Cc1cccc(C[C@H](NC(=O)Nc2ccc(C)cc2F)C(=O)N[C@@H]2C(=O)N3C[C@H](O)C[C@H]3C(=O)N3CCN(C)C[C@H]3C(=O)N[C@@H](C)C(=O)N3C[C@H](C)C[C@H]3C(=O)O[C@H]2C)c1 | 39.9% | 69.6 | 21.5% | 94.1% | 106% | 82.1% | 32.8% | 62.5% | 40.4% | 93
13 | CCCCN(CC)CC(CC)Nc1cc(OC)cc2cccnc12 (stereo not given) | 115% | 128 | 99.7% | 100% | 104% | 111% | 112% | 99.6% | 111% | –
14 | NC(=O)c1cccc(-c2ccc(S(=O)(=O)Nc3ccc4c(c3)N(C(=O)C3CC3)CCC4)cc2)c1 | 7.54% (active) | – | 52.1% | 77.8% | 79.2% | 72.4% | 5.86% (active) | 33.5% | 57.8% | 82.2
15 | O=C1CC(c2ccccc2)Cc2nc3ccc(Br)cc3cc21 (stereo not given) | 45.2% | 36.3 | 32.2% | 73.4% | 34.3% | 30.7% | -12.4% (active) | 8.51% (active) | 10.5% | –
16 | O=C1/C(=C\c2cccn2Cc2ccccc2)c2ccccc2N1c1c(Cl)cccc1Cl | 45.7% | 38.8 | 87.3% | 22.9% | 53.7% | 55.8% | 72.9% | 92.9% | 86.6% | –
17 | COc1ccc2c(c1)C(C)Cc1c(Cl)ncnc1N2C (stereo not given) | -29.4% (active) | 12.4 | -0.561% (active) | 13% | 9.12% (active) | 2.36% (active) | -39.3% (active) | 13.8% | 1.59% (active) | 16.9
18 | CCOC(=O)n1cc(C2=C(c3ccc(OC)c(OC)c3)COC2=O)c2ccccc21 | 62.1% | 51.5 | 18.5% | 53.7% | 23.1% | 23.6% | -25.3% (active) | 17.6% | 11.6% | –
19 | COC(=O)c1cc2c(=O)[nH]cc3c2c(n1)CCC3 | 95.2% | 101 | 97.2% | 106% | 105% | 97.4% | 104% | 103% | 100% | –
20 | COc1ccc2c(c1)c(-c1noc(C(=O)c3cn(C)c4ncc(Br)cc34)n1)cn2C | 97.4% | 75.4 | 77.6% | 21.8% | 39.8% | 68.9% | 48.5% | 56.9% | 77.2% | –
21 | O=S(=O)(c1ccc(N/N=C\c2ccccc2Cl)cc1)c1ccc(N/N=C/c2ccccc2Cl)cc1 | 89.1% | 84.5 | 87.2% | 110% | 82.7% | 62.2% | 94.2% | 75.9% | 65.1% | –
22 | O=C1Nc2ccccc2/C1=C/C(=O)c1ccc(N2CCCCC2)cc1 | 113% | 106 | 73.5% | 85.8% | 27.6% | 63.8% | 95.8% | 5.19% (active) | -6.75% (active) | 47.4
23 | N#Cc1c(N2CCOCC2)nc(=S)[nH]c1-c1ccco1 | 37.1% | 48.8 | 77.6% | 47.1% | 64.2% | 58.2% | -1.37% (active) | 49.6% | 64.5% | –
24 | Clc1ccc(/C=N/Nc2nc3ccccc3s2)c(Cl)c1 | 112% | 66.9 | 95.3% | 95.4% | 82.8% | 82% | 81.6% | 80.5% | 98.4% | 68.2
25 | Cc1cnc(N)nc1OCC(C)(C)CNC(=O)c1cccc(-c2ccc(S(=O)(=O)Nc3ccc4c(c3)N(C(=O)C3CC3)CCC4)cc2)c1 | 67.7% | 62.9 | 68.5% | 76.6% | 70.2% | 52.1% | 37.3% | 61.7% | 29.1% | –
26 | O=C1CC(c2ccccc2)Cc2nc3ccc(Cl)cc3cc21 (stereo not given) | 57.1% | 30.2 | 28.3% | 71.2% | 30.8% | 29.2% | -17.4% (active) | 10.4% | 11.6% | –
27 | COc1ccc(/C=C/C(=C/c2c(O)[nH]c3cc(Br)ccc23)N=O)cc1 | 140% | 108 | 102% | 148% | 110% | 93.1% | 93.6% | 104% | 104% | –
28 | Cc1cc[n+](CCCCCCCCCC[n+]2ccc(C)cc2)cc1 | 98.4% | 95.4 | 63.5% | 82.7% | 105% | 96.6% | 85% | 99.1% | 83.5% | –
29 | O=C(N=c1n(-c2ccccc2)nc2n1CCN2C1=NCCN1)c1ccc(Cl)cc1 | 106% | 93.9 | 80.1% | 89.5% | 96.7% | 79.2% | 68.3% | 77.8% | 77.7% | –
